We go through 11 substances from ChEMBL document CHEMBL1201862, “PubChem BioAssay data set” (2004).

Among all 54,000 sequences or so, about 2,800 (5.2%) were called active. Cut-off read from the data, not from the text of the source: active = GI50 up to about 1.1 µM and inactive = higher. Not all results are given here. Results with a measured potency or affinity are listed apart.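 Cells were grown in 96-well plates and exposed to each compound for 48 hours at five concentrations; endpoints were interpolated linearly between bracketing concentrations, or set to the highest concentration if not reached. GI50 is the concentration that inhibits growth by half.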

This experiment has as its system NCI-H226. The experiment in a line: NCI tumour cell line growth inhibition, 48 h.
“cis-Bis[[(trimethylsilyl)methyl]amino]tetrachloroplatinum(IV), CHEMBL2146191” gave a GI50 of 13.6 µM.

As for CISPLATIN, CHEMBL11359, the GI50 came out at 5.05 µM.

Turning to “[Bis(aminomethyl)dimethylsilane]tetrachloroplatinum(IV), CHEMBL2146190”, the GI50 came to 4.49 µM.

“[Bis(aminomethyl)tetramethylenesilane]tetrachloropaltinum(IV), CHEMBL2146189”: the GI50 was determined as 8.18 µM.

“[Bis(aminomethyl)tetramethylenesilane]dichloropaltinum(II), CHEMBL2146205” showed a GI50 of 32.9 µM.

The substance “mu-(1,7-nanodiamine-N,N')bis-(cis-aminedichloroplatimum (II)), CHEMBL2146215” displayed a GI50 of 1.07 µM.

As to “[Bis(aminomethyl)pentamethylenesilane]dichloropaltinum(II), CHEMBL2146202”, the GI50 was found to be 1.43 µM.

Substance “[Bis(aminomethyl)ethylmethylsilane]tetrachloroplatinum(IV), CHEMBL2146192” registered a GI50 of 5.75 µM.

“[Bis(aminomethyl)diethylsilane]tetrachloroplatinum(IV), CHEMBL2146203” showed a GI50 of 1.5 µM.

Consider “[Bis(aminomethyl)pentamethylenesilane]tetrachloropaltinum(IV), CHEMBL2146204”, for which the GI50 is 3.88 µM.

“[Bis(aminomethyl)dimethylsilane]dichloroplatinum (II), CHEMBL2146201” registered a GI50 of 35.8 µM.
